Source: PubChem BioAssay (National Center for Advancing Translational Sciences (NCATS))
Shown are actives, neighbours in structure and some others; about 8.9% of the full set was active somewhere.
D3 ag – agonists of human D3 dopamine receptor; P35462; D3R DiscoveRx beta-arrestin cells, luminescence, 90 min; max activation, %; 410,000 compounds, 0.58% hits; AID 652048; in the data active means max activation above about 30%; further: 0% is about no effect
Target sequence (P35462 whole entry, looked up): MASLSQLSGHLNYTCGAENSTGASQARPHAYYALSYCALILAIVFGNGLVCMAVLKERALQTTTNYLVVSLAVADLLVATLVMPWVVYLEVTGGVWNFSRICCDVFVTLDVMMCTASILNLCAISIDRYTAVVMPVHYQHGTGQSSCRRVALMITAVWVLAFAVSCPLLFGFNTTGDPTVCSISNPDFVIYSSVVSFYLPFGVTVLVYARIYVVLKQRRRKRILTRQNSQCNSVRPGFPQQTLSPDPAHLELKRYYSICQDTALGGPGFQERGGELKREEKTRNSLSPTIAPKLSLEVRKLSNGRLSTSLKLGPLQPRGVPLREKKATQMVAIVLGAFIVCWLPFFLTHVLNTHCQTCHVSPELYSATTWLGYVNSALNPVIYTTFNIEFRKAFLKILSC
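Agonist mode: compounds and dopamine controls were applied to plated cells for 90 min at 37 degrees C after an overnight attachment at 1500 cells/well. Luminescent read-out followed 30 - 60 minutes at room temperature with DiscoveRx detection reagent.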
D3 antag – antagonists of human D3 dopamine receptor | D3R cells, DiscoveRx beta-arrestin luminescence, antagonist mode; hits give low values | max response, negative = inhibition, % | 360,000 compounds, 2.5% hits | AID 652054; in the data active means max response below about -50%; inconclusive means no clear call, values can overlap the other calls; further: on the % scale 0 is the no-effect control and ±100 the full control effect
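Cells expressing the human receptor were seeded at 1500 cells/well, incubated overnight at 37 degrees C in 5% CO2, then exposed to library compounds with dopamine controls for 90 minutes at 37 degrees C before luminescent detection.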
MCF10A rereplic – inducers of DNA re-replication in MCF 10A breast cells. MCF 10A DNA re-replication, Hoechst nuclear intensity, 48 h. Potency, µM (doses to about 46.1 µM), inactives show at the top dose activity, positive = re-replication, actives largely listed as activators. 350,000 compounds, 2.9% hits. AID 624296; further: potency means the concentration at half of the fitted maximal effect; % of control where 0% means no effect; nearly all actives have a fitted effect of over 50% in size
KB-V1 cytotox – KB-V1 MDR subline cytotoxicity. KB-V1 MDR cells viability, CellTiter-Glo, 72 h. Potency, µM (series often up to 46.1 µM), most hits filed as cytotoxic. 400,000 compounds, 3.4% hits. AID 1347076; further: potency means the concentration at half of the fitted maximal effect; on the % scale 0 is the no-effect control and ±100 the full control effect; nearly all actives have a fitted effect of over 60% in size
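KB-V1, DMEM (no phenol red) + 10% FBS; cpd pin-transferred, titration series; 72 h, 37 degrees C; CellTiter-Glo, luminescence. Data normalized, curve-fit.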
KB-3-1 tox – kills parental KB-3-1 adenocarcinoma cells; KB-3-1 viability, CellTiter-Glo ATP luminescence, 72 h; Potency, µM (series often up to 46.1 µM), actives largely listed as cytotoxic; 400,000 compounds, 1.4% hits; AID 1347075; further: potency means the concentration at half of the fitted maximal effect; on the % scale 0 is the no-effect control and ±100 the full control effect; nearly all actives have a fitted effect of over 60% in size
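72 h, 37 °C compound treatment of KB-3-1 parental cells; CellTiter-Glo added, 10 min, luminescence read. Data corrected against DMSO-only plates and normalized before curve fitting.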
SW480 rereplic – inducers of DNA re-replication in SW480 colon cancer cells; AID 624297; Potency, µM (series often up to 46.1 µM), without a hit: top-dose re-replication activation, usual class: activators; SW480 DNA re-replication, Hoechst DNA content imaging, 48 h; 340,000 compounds, 1.8% hits; further: potency means the concentration at half of the fitted maximal effect; % of control where 0% means no effect; nearly all actives have a fitted effect of over 55% in size
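Quantitative HTS format with DMSO vehicle controls; 48 hr drug incubation at 37 C, then 40 min Hoechst staining and scanning imager measurement at 405 nm excitation.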
An asterisk follows results filed as active. Unless noted, the call rests on the fitted dose curve; in most records, active means well fitted curve in the direction sought with a large enough effect; inconclusive means small, poorly fitted or top-dose-only effect, or another doubt; inactive means no such curve, though single readings can be large; an effect the other way counts as inactive or inconclusive.

`O=Nc1nc2ncccn2c1-c1ccccc1` gave D3 ag -14, D3 antag -57*, MCF10A rereplic 13µM*, KB-V1 cytotox inconclusive, KB-3-1 tox inactive and SW480 rereplic 9.2µM*.
Screening O=C(COC(=O)c1ccc(F)c([N+](=O)[O-])c1)NC(=O)NCc1ccccc1 returned D3 ag -5, D3 antag 8, MCF10A rereplic 21µM*, KB-V1 cytotox inconclusive, KB-3-1 tox inactive and SW480 rereplic inconclusive.
Screening COc1ccccc1OCC(=O)N/N=C/C=C/c1ccc([N+](=O)[O-])o1 returned D3 ag -3, D3 antag -18, MCF10A rereplic inconclusive, KB-V1 cytotox 16µM*, KB-3-1 tox inconclusive and SW480 rereplic inconclusive.
For CCOC(=O)c1c(C)[nH]c(C)c1S(=O)(=O)N1CCC(C(=O)Nc2ccc(F)cc2F)CC1 the results were D3 ag 3, KB-V1 cytotox inactive and KB-3-1 tox inactive.
CCCCc1cc(=O)oc2cc(OC(C)C(=O)NCC3CCC(C(=O)O)CC3)c(Cl)cc12 (stereo not drawn) was read as D3 ag -6, D3 antag -58*, MCF10A rereplic inconclusive, KB-V1 cytotox inactive, KB-3-1 tox inactive and SW480 rereplic inconclusive.
Cn1cc(S(=O)(=O)N2CCCCCC2)cc1C(=O)N1CCN(c2cccc(C(F)(F)F)c2)CC1 was read as D3 ag -6, KB-V1 cytotox 21µM* and KB-3-1 tox inconclusive.
For CNC(=O)C1C(=S)NC(N)=C(C#N)C1c1ccccc1 (stereo not drawn) the results were D3 ag 0, D3 antag inconclusive, MCF10A rereplic inconclusive, KB-V1 cytotox inactive, KB-3-1 tox inactive and SW480 rereplic 3.3µM*.
Screening CC(C)(C)c1cc[n+](C2=C([O-])c3ccccc3C(=O)/C2=N\S(=O)(=O)c2ccccc2)cc1 returned D3 ag -8, D3 antag -9, MCF10A rereplic 5%, KB-V1 cytotox inactive, KB-3-1 tox inactive and SW480 rereplic inconclusive.
Cc1ccccc1CNC(=O)c1ccc2[nH]c(C)c(C)c2c1 was read as D3 ag -10, KB-V1 cytotox inactive and KB-3-1 tox inactive.
Screening O=C(Cn1ncc(Cl)c(Cl)c1=O)N1CCN(S(=O)(=O)c2ccc3ccccc3c2)CC1 returned D3 ag -9, D3 antag inconclusive, MCF10A rereplic inconclusive, KB-V1 cytotox inactive, KB-3-1 tox 16µM* and SW480 rereplic inconclusive.
Cc1cc(C)nc(N2CCC(C(=O)NCc3cccs3)CC2)n1 was read as D3 ag 5, D3 antag -6, MCF10A rereplic -2%, KB-V1 cytotox 13µM*, KB-3-1 tox inactive and SW480 rereplic -1%.
CCOC(=O)c1cnc(SC)nc1Nc1cccc(F)c1 was read as D3 ag 3, D3 antag 0, MCF10A rereplic -3%, KB-V1 cytotox 15µM*, KB-3-1 tox inactive and SW480 rereplic 1%.
Screening CCCN(C(=O)c1cc2c(=O)oc3ccccc3c2s1)c1ccc(CC)cc1 returned D3 ag 8, KB-V1 cytotox inconclusive and KB-3-1 tox inactive.
`Cc1ccc(S(=O)(=O)N(c2cccc(C(F)(F)F)c2)C2C=CS(=O)(=O)C2)cc1` (stereo not drawn) gave D3 ag -1, D3 antag 3, MCF10A rereplic 23µM*, KB-V1 cytotox inactive, KB-3-1 tox inactive and SW480 rereplic inconclusive.
Nc1nc2nc(-c3ccc(Cl)cc3)cc(C(F)(F)F)n2n1 was read as D3 ag -8, D3 antag 23, MCF10A rereplic inconclusive, KB-V1 cytotox inactive, KB-3-1 tox inactive and SW480 rereplic 13µM*.
`N#Cc1c(NCCN)nc(NCc2ccccc2)c2c1CCN(Cc1ccccc1)C2` gave D3 ag -7, D3 antag 6, MCF10A rereplic inconclusive, KB-V1 cytotox inactive, KB-3-1 tox inactive and SW480 rereplic 21µM*.
For Clc1ccccc1-c1nn2c(-c3ccccn3)nnc2s1 the results were D3 ag -6, D3 antag 0, MCF10A rereplic 11%, KB-V1 cytotox inactive, KB-3-1 tox inactive and SW480 rereplic -8%.
For Cc1oc2ncnc(N3CCCCC3)c2c1C(=O)NCC1CCN(Cc2ccccc2F)CC1 the results were D3 ag -19, KB-V1 cytotox inactive and KB-3-1 tox inactive.
CC1CCN(C2=NC(=O)/C(=C/c3cccc(O)c3)S2)CC1 was read as D3 ag -37, D3 antag -85*, MCF10A rereplic 2%, KB-V1 cytotox inactive, KB-3-1 tox inactive and SW480 rereplic -6%.
CCCCN(C)CCCNC(=O)C1CCN(S(=O)(=O)CCC)CC1 was read as D3 ag -13, KB-V1 cytotox inactive and KB-3-1 tox inactive.
For CC(O)(c1cccnc1)c1nc(-c2cccc(C(F)(F)F)c2)cs1 (stereo not drawn) the results were D3 ag 38*, D3 antag 1, KB-V1 cytotox inactive and KB-3-1 tox inactive.
`COc1ccc(CCC(C)NCc2cccc(Br)c2)cc1` (stereo not drawn) gave D3 ag -8, D3 antag -68*, MCF10A rereplic 17%, KB-V1 cytotox inconclusive, KB-3-1 tox inactive and SW480 rereplic -1%.
Screening Cc1cc(-n2c(C)cc(C(=O)COc3cc(F)ccc3[N+](=O)[O-])c2C)no1 returned D3 ag 3, D3 antag 6, MCF10A rereplic inconclusive, KB-V1 cytotox inactive, KB-3-1 tox inactive and SW480 rereplic 13µM*.
CS(=O)(=O)N(Cc1ccc(F)cc1)Cc1nc2ccccc2c(=O)[nH]1 was read as D3 ag 6, D3 antag -21, MCF10A rereplic 0%, KB-V1 cytotox inactive, KB-3-1 tox inactive and SW480 rereplic 8%.
CC1=NOC(=O)/C1=C\c1ccc(-c2ccc(Cl)c(C(=O)O)c2)o1 was read as D3 ag 5, D3 antag -8, MCF10A rereplic -5%, KB-V1 cytotox inconclusive, KB-3-1 tox inactive and SW480 rereplic -17%.
`Cc1cccc(NC(=O)c2sc3nc4n(c(=O)c3c2C)N=C(c2ccc(F)cc2)CS4)c1C` gave D3 ag -12, KB-V1 cytotox inactive and KB-3-1 tox inactive.
